Compound activity as filed in PubChem BioAssay.
Shown are actives, neighbours in structure and some others; about 28% of the full set was active somewhere.
CYP2C19 inhib: human CYP2C19 inhibition; AID 778; CYP2C19 Supersomes, luciferin-H EGE luminescence, 30 min; actives 21% (n = 96,000); inhibition, % at 5 µM;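 active = CYP2C19 inhibition above a set limit at 5 µM in the primary screen, cut at about 50% in these data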
Target sequence (P33261 whole entry, looked up): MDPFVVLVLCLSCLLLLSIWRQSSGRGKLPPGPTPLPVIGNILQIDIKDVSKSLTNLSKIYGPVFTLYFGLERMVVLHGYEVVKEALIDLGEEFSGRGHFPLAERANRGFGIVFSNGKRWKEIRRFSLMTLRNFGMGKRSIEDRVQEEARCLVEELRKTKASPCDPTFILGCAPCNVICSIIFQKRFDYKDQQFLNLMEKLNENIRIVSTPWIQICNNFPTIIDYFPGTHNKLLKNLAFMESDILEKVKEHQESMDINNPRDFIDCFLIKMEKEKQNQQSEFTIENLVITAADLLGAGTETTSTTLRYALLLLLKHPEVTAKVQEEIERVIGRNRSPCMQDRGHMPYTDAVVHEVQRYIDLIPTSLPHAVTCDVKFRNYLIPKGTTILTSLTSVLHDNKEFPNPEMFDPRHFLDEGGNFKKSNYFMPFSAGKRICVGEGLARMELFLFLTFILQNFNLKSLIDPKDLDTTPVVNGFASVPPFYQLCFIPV
PLK1 inh: blocks human PLK1 kinase activity; recombinant PLK1 kinase, TR-FRET peptide phosphorylation; actives 0.53% (n = 97,000); inhibition, % at 10 µM; P53350;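 active = inhibition of 50% or more in the single-concentration screen; inactive = inhibition below 50%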
CYP2C9 act: increases human cytochrome P450 2C9 activity; recombinant CYP2C9, luciferin-H conversion, luminescence; active compounds read high; factor 1 = untreated enzyme, 0 = blocked; actives 1.4% (n = 96,000); P11712; activation factor at 5 µM; AID 1024;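 active = activation factor of 2 or more for CYP2C9 at a 5 µM dose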
CYP2C19 act: cytochrome P450 2C19 (human) activation | activation factor at 5 µM | recombinant CYP2C19, luciferin-H EGE luminescence; active compounds read high; 0 = fully inhibited enzyme, 1 = untreated enzyme | P33261 | 96,000 tested, under 10 active;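 active = activation factor of at least 2 at 5 µM in the primary screen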
CYP2C9 inh: inhibitors of human CYP2C9. P11712. inhibition, % at 5 µM. AID 777. CYP2C9 Supersomes, luciferin-H conversion, luminescence. actives 20% (n = 96,000);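 active = blocking of liver enzyme CYP2C9 beyond about 50% at 5 µM, limit read from the data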
Plk1 PBD FP: blocks phosphopeptide binding to human Plk1 polo box domain; P53350; Plk1 PBD phosphopeptide binding, fluorescence polarization; inhibition, %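 (tested at about 20 µM)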; actives 0.13% (n = 97,000); AID 693; in the data active = inhibition above about 34%, passing the limit was not always enough
Large screens that a line does not name were inactive.

Cc1nn(Cc2c(Cl)cccc2Cl)c(C)c1NC(=O)c1cnn2c(C(F)F)cc(-c3ccccc3)nc12	CYP2C9 inh 63
CCOC(=O)Cc1[nH]nc2c1C(c1ccoc1)C(C#N)=C(N)O2 (stereo not drawn)	CYP2C19 inhib 77
Cc1ccc(-c2csc3ncnc(OCC(=O)NC(=O)NCc4ccco4)c23)cc1	CYP2C19 inhib 50 (no result: PLK1 inh, Plk1 PBD FP)
CCn1c(C)csc1=NC(=O)c1ccccc1	none
CCc1ccc(S(=O)(=O)NCc2csc(C)n2)s1	none (no result: CYP2C19 inhib, CYP2C9 act, CYP2C19 act, CYP2C9 inh)
CCOC(=O)N1CCC(N(CCOC)C(=O)Nc2ccc(Cl)cc2)CC1	none (no result: PLK1 inh, Plk1 PBD FP)
CCc1nc2sc(C)c(C)c2c(=O)n1CCO	none
COC(=O)c1cc(NC2c3ccccc3C(=O)N2CCN2CCOCC2)cc(C(=O)OC)c1 (stereo not drawn)	CYP2C19 inhib 98
Cc1ccsc1C(=O)Nc1cc(C(C)(C)C)nn1-c1ccccc1	none
N#CCc1nc(CSc2nc3ccccc3s2)cs1	CYP2C19 inhib 97.8
O=c1cc(-c2ccccc2)nc(SCc2ccc(Cl)cc2)[nH]1	CYP2C19 inhib 54
CC1=C(C(=O)Nc2ccccc2)C(c2ccco2)NC(=S)N1 (stereo not drawn)	none
CC(C)C1C(C#N)=C(N)SC(N)=C1C#N	CYP2C19 inhib 68
O=C(CN(Cc1ccc2c(c1)OCO2)C(=O)CNS(=O)(=O)c1ccccc1)NCc1ccco1	CYP2C19 inhib 74.0
COc1ccc(C2C(C(=O)c3sc(C)nc3C)=C(O)C(=O)N2CCN(C)C)cc1 (stereo not drawn)	none
CCC(CC)C1C(C#N)=C(N)SC(N)=C1C#N	none (no result: CYP2C19 inhib, CYP2C9 act, CYP2C19 act, CYP2C9 inh)
CCCCNC(=O)Nc1ccccc1C(=O)NCCC	none (no result: CYP2C19 inhib, CYP2C9 act, CYP2C19 act, CYP2C9 inh)
CC1(C)C(=O)C2(CCCCC2)C(=O)OC1c1ccc(O)cc1 (stereo not drawn)	CYP2C19 inhib 77, CYP2C9 inh 60
CC(=O)N1CCN(c2nc(C)nc3sc4c(c23)CCC(C)C4)CC1 (stereo not drawn)	CYP2C19 inhib 83, CYP2C9 inh 86
COc1cc(CNc2nc(C)c([N+](=O)[O-])c(C)c2C#N)cc(OC)c1	none
O=C(N/N=C/c1cccc(OC2CSC2)c1)c1ccccc1O	none
Cn1nc(C(F)(F)F)c(C#N)c1N1CCN(c2ccccc2)CC1	CYP2C19 inhib 69, CYP2C9 inh 72
Cc1cc(C)c(NC(=O)CSc2nc3c(c(=O)n2C)SC(C)C3)c(C)c1 (stereo not drawn)	CYP2C9 inh 82
Cn1c2ccccc2c2cc(C(=O)OCC(=O)N3CC(=O)Nc4ccccc43)sc21	CYP2C19 inhib 86, CYP2C9 act 2
O=C(NCc1ccc(C(F)(F)F)cc1)C1CC(c2ccccc2[N+](=O)[O-])=NO1 (stereo not drawn)	none
CCN(C(=S)Nc1ccccc1F)C1CCCCC1	none
CCOC(=O)C1(P(=O)(c2ccc(Cl)cc2)c2ccc(Cl)cc2)CCC1	CYP2C19 inhib 80
COc1ccccc1-n1c(SCC(=O)NC2CCCCC2)nc2c(c1=O)SCC2	none
CCCS(=O)(=O)N1CCCC(C(=O)NCCCOC(C)C)C1 (stereo not drawn)	none
CC(C)N=C(Nc1ccccc1)c1cccnc1	none
CCSc1n[nH]c(=O)[nH]c1=O	none (no result: PLK1 inh, Plk1 PBD FP)
O=C(NCCC1=CCCCC1)c1ccc(Cl)c(S(=O)(=O)Nc2ccccc2)c1	CYP2C9 inh 69
CC(OC(=O)c1cccs1)C(=O)NCc1ccccc1 (stereo not drawn)	CYP2C19 inhib 98.3, CYP2C9 inh 76.7
COC(=O)c1ccc(NC(=O)CC2C(=O)N(c3ccc(C)cc3)C(=O)N2CC(C)C)cc1 (stereo not drawn)	none
Cc1ccc(-c2nn(-c3ccccc3)cc2C(=O)N2CCOCC2)cc1	CYP2C19 inhib 54, CYP2C9 inh 71 (no result: PLK1 inh, Plk1 PBD FP)
Cc1sc2nc(CN3CCOCC3)nc(NS(=O)(=O)c3ccccc3)c2c1C	none
Cc1cc(C)cc(NC(=O)CSc2nc3c(c(=O)n2C)SC(C)C3)c1 (stereo not drawn)	none (no result: PLK1 inh, Plk1 PBD FP)
COc1ccc(C(O)c2nccn2Cc2ccccc2)cc1 (stereo not drawn)	CYP2C19 inhib 56.3
O=[N+]([O-])c1cc(Cl)cc(C2=NCCN2)c1	none
OC(c1cccs1)(c1cccs1)C1C[N+]2(CF)CCC1CC2 (stereo not drawn)	none
CCCCN(CCCC)C(=O)c1ccccc1NC(=O)CN1C(=O)c2ccccc2C1=O	CYP2C19 inhib 92, CYP2C9 inh 93
Cn1c(C(C#N)C2=C(Cl)C(=O)N(c3ccccc3)C2=O)nc2ccccc21 (stereo not drawn)	CYP2C19 inhib 78.4, CYP2C9 inh 91.5
COc1ccnc(N2CCN(c3ccccc3)CC2)c1C#N	CYP2C19 inhib 100, CYP2C9 inh 80
CCOC(=O)c1cc(C(O)(C(F)(F)F)C(F)(F)F)c(/N=C/N(C)C)o1	none
S=C(Nc1ccccc1)N1CCn2c1nc1ccccc12	none
CCOc1ccc(S(=O)(=O)NC(C)(C)C)cc1-c1nc2c(C(C)(C)C)nn(C)c2c(=O)[nH]1	CYP2C9 inh 66
CCNc1nc(N2CCOCC2)nc(N(c2ccccc2)c2ccccc2)n1	none
Cc1sc(NC(=O)CN2CCOCC2)nc1-c1ccc2c(c1)CCN2S(=O)(=O)c1ccccc1	none
COC(=O)C(NC(=O)C(C)Oc1ccccc1)C(C)C (stereo not drawn)	none
CC(C)(C)S(=O)(=O)c1ccc(S(=O)(=O)C(C)(C)C)s1	none (no result: CYP2C19 inhib, CYP2C9 act, CYP2C19 act, CYP2C9 inh)
Cn1ncc(Cl)c1C(=O)Nc1cccnc1	none
C=Cn1nc(C)c2ccccc2c1=O	none
COc1ccc(C)cc1NC(=O)CN1CCN(S(=O)(=O)c2ccc(C(C)C)cc2)CC1	CYP2C19 inhib 85.9, CYP2C9 inh 87.8
CCS(=O)(=O)n1nc(-c2ccc(Cl)cc2)nc1SC	none
Cc1ccc(-c2cc(C(F)F)nc(N3CCC(C)CC3)n2)cc1	CYP2C9 inh 55
CN(C)CCCN1C(=O)C(=O)/C(=C(/O)c2ccccc2)C1c1ccccn1 (stereo not drawn)	none (no result: PLK1 inh, Plk1 PBD FP)
CNC(=S)N/N=C(\C)c1ccc(-n2ccnc2)cc1	CYP2C19 inhib 99, CYP2C9 inh 100
CC(=O)Nc1ccc(-c2nnc(SCc3ccccc3C#N)n2C)cc1	none
c1ccc(-n2ncc3c(NCc4ccco4)ncnc32)cc1	CYP2C19 inhib 50.1, CYP2C9 inh 58.9
Cc1ccc(S(=O)(=O)N(C)c2ccc(C(=O)N3CCCCC3)cc2)cc1	CYP2C19 inhib 55, CYP2C9 inh 74
O=C(CSCc1ccccc1Cl)N1CCN(c2ccccn2)CC1	CYP2C19 inhib 87, CYP2C9 inh 85
CNC(=S)N1CCN(c2ccc(OC)cc2)CC1	CYP2C19 inhib 70.3
CCN1CCN(c2cc(=O)n(C3CCCCC3)c(=O)[nH]2)CC1	none
CCCn1c(SCC(=O)c2ccc3c(c2)OCCO3)nnc1-c1ccco1	none
